# What was measured:
# Assay in all cases: DAPPL (digital affinity profiling via proximity ligation, sequencing); 10 mM Tris-HCl pH 7.5, 50 mM NaCl, 1 mM DTT, 4% glycerol, room temperature, 30 min; GST-TFs on glutathione beads, 16-mer random dsDNA library, 0.1% formaldehyde crosslink after washing; high values mean tight binding
# FLI1 = biological target: T1, FLI1 (Homo sapiens, UniProt Q01543 1-452); settings: protein: recombinant; tags: N-terminal GST; dsDNA, one strand shown
# T1 sequence: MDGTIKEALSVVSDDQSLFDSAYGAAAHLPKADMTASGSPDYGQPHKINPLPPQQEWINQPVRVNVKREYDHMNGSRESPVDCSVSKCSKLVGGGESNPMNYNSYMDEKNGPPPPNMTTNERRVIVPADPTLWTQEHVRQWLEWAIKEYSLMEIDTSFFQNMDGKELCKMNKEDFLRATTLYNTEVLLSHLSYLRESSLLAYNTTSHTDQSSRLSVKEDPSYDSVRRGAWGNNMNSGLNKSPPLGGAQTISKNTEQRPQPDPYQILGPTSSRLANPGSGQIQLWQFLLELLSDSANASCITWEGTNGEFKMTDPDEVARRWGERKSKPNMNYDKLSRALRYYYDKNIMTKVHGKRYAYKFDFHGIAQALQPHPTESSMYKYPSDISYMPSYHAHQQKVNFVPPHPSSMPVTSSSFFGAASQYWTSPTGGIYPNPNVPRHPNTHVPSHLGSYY
# Procedure, shortened: (§1)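 Sequencing on an Illumina NextSeq500 followed washing, crosslinking with 0.1% formaldehyde, proximity ligation (BsaI/T4 ligase, 1 h, 37 °C) and PCR amplification of pools that had been incubated for 30 min at room temperature with 200 nmole of a random double-stranded 16-mer DNA library in Tris/NaCl/DTT/glycerol buffer. Each pool held DNA-barcoded human transcription factors, expressed in yeast as GST fusions and captured on glutathione beads, plus a tag-only sample. Binding signal is a hexamer's read frequency for a factor divided by its frequency in the tag-only sample.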
# ELK1 = biological target: T2, ELK1 (Homo sapiens, UniProt P19419 1-428); settings: protein: recombinant; tags: N-terminal GST; dsDNA, one strand shown
# T2 sequence: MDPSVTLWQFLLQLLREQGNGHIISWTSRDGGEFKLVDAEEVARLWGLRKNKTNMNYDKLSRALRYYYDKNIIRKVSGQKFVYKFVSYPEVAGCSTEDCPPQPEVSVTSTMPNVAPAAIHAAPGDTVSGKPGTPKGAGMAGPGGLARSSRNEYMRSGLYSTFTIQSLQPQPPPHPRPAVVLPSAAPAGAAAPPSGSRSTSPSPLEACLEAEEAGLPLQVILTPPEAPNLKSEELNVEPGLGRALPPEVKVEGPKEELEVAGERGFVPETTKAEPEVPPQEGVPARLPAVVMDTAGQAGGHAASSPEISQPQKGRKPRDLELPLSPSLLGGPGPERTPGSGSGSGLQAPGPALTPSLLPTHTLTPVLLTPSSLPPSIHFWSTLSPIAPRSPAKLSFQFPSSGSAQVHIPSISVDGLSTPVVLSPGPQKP
# Procedure, shortened: as §1
# GABPA = biological target: T3, GABPA (Homo sapiens, UniProt Q06546 1-454); settings: protein: recombinant; tags: N-terminal GST; dsDNA, one strand shown
# T3 sequence: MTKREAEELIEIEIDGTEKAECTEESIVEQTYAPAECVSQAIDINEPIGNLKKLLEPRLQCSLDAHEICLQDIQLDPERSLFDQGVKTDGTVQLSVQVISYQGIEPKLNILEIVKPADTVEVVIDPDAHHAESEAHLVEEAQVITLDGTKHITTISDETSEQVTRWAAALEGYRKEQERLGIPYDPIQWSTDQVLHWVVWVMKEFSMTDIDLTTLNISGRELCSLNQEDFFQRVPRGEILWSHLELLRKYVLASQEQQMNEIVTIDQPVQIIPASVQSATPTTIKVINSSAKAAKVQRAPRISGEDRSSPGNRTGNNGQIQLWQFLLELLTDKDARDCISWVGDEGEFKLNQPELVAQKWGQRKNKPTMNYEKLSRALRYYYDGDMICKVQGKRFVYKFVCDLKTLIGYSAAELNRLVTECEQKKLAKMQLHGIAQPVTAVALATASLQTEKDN
# Procedure, shortened: as §1
# ERG = biological target: T4, ERG (Homo sapiens, UniProt P11308 1-479); settings: protein: recombinant; tags: N-terminal GST; dsDNA, one strand shown
# T4 sequence: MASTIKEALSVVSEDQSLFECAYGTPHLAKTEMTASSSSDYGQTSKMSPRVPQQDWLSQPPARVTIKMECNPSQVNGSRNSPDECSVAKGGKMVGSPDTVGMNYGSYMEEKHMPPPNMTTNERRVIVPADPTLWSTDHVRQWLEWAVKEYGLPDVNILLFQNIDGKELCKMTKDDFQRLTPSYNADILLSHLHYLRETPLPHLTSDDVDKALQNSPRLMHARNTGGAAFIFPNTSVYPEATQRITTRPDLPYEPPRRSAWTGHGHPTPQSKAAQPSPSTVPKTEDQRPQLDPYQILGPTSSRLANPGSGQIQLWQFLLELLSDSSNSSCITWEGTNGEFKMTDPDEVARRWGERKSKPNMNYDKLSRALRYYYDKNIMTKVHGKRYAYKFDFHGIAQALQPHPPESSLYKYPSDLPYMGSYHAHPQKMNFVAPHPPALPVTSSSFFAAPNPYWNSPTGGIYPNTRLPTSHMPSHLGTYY
# Procedure, shortened: as §1
# ELF1 = ELF1 (Homo sapiens, UniProt P32519 1-619); settings: protein: recombinant; tags: N-terminal GST; dsDNA, one strand shown
# ELF1, sequence (P32519 whole entry): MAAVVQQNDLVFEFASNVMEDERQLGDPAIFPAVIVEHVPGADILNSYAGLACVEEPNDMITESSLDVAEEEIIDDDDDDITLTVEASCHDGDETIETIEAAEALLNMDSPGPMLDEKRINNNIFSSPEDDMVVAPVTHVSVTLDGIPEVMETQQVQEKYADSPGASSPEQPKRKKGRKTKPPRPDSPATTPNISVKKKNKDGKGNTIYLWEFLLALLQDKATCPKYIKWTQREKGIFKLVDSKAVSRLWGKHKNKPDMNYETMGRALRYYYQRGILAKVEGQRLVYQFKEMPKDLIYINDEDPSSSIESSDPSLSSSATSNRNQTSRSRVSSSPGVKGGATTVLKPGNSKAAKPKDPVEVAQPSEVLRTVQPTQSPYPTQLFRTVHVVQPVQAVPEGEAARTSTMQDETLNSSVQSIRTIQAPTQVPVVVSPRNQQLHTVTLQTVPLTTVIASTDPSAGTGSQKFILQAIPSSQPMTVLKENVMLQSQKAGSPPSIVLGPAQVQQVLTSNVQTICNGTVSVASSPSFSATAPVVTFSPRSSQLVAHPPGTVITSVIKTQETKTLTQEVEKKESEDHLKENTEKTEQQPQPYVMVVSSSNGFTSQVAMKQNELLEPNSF
# Procedure, shortened: as §1
# EHF = biological target: T5, EHF (Homo sapiens, UniProt Q9NZC4 1-300); settings: protein: recombinant; tags: N-terminal GST; dsDNA, one strand shown
# T5 sequence: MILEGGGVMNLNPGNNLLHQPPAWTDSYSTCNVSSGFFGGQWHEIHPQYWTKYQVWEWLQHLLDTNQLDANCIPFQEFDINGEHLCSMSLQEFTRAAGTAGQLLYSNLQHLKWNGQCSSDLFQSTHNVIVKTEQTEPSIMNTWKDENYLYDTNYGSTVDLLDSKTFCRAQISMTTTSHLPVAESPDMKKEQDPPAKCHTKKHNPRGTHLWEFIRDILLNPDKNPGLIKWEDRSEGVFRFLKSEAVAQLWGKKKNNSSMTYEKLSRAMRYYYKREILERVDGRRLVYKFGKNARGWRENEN
# Procedure, shortened: as §1
# SPI1 = SPI1 (Homo sapiens, UniProt P17947 1-270); settings: protein: recombinant; tags: N-terminal GST; dsDNA, one strand shown
# Procedure, shortened: as §1
# SPIB = SPIB (Homo sapiens, UniProt Q01892 1-262); settings: protein: recombinant; tags: N-terminal GST; dsDNA, one strand shown
# SPIB, sequence (Q01892 whole entry): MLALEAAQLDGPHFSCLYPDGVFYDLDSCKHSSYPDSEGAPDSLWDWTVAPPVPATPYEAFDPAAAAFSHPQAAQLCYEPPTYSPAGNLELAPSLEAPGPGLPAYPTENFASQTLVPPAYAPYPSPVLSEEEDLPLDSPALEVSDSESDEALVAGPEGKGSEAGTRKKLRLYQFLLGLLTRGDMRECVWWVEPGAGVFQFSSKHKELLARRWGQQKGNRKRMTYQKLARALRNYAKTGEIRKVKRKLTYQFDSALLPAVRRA
# Procedure, shortened: as §1
# ELK3 = biological target: T6, ELK3 (Homo sapiens, UniProt P41970 1-407); settings: protein: recombinant; tags: N-terminal GST; dsDNA, one strand shown
# T6 sequence: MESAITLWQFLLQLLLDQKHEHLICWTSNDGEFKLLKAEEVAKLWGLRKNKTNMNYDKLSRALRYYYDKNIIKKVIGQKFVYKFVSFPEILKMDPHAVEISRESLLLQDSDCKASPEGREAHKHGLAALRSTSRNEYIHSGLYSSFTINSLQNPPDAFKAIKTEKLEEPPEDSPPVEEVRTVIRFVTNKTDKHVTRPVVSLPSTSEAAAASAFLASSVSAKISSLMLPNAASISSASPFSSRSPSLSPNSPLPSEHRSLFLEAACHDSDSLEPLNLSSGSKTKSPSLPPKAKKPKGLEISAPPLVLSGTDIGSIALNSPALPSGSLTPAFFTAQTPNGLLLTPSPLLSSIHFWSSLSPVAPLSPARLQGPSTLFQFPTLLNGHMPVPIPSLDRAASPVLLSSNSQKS
# Procedure, shortened: as §1
# FEV = biological target: T7, FEV (Homo sapiens, UniProt Q99581 1-238); settings: protein: recombinant; tags: N-terminal GST; dsDNA, one strand shown
# T7 sequence: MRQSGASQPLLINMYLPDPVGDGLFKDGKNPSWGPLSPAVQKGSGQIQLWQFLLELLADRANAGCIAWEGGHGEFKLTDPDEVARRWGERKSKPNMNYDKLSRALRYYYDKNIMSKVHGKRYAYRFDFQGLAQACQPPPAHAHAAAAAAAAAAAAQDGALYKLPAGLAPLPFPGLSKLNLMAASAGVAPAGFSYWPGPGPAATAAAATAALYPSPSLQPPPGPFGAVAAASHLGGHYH
# Procedure, shortened: as §1
# ETV5 = ETV5 (Homo sapiens, UniProt P41161 1-510); settings: protein: recombinant; tags: N-terminal GST; dsDNA, one strand shown
# ETV5, sequence (P41161 whole entry): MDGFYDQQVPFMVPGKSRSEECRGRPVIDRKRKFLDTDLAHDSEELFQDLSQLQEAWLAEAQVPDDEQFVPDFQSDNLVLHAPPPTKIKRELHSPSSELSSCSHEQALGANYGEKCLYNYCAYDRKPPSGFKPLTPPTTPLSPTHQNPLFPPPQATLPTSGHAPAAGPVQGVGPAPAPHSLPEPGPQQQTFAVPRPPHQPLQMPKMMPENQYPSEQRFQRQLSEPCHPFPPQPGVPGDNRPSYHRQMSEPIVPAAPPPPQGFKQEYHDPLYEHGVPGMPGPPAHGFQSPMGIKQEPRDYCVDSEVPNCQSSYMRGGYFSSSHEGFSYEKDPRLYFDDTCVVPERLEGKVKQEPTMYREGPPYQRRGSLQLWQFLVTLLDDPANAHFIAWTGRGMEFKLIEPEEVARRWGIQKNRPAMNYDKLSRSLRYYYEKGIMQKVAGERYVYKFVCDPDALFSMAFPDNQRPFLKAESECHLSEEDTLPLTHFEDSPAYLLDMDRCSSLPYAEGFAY
# Procedure, shortened: as §1
# HSF1 = HSF1 (Homo sapiens, UniProt Q00613 1-529); settings: protein: recombinant; tags: N-terminal GST; chain copies: 3; dsDNA, one strand shown
# HSF1, sequence (Q00613 whole entry): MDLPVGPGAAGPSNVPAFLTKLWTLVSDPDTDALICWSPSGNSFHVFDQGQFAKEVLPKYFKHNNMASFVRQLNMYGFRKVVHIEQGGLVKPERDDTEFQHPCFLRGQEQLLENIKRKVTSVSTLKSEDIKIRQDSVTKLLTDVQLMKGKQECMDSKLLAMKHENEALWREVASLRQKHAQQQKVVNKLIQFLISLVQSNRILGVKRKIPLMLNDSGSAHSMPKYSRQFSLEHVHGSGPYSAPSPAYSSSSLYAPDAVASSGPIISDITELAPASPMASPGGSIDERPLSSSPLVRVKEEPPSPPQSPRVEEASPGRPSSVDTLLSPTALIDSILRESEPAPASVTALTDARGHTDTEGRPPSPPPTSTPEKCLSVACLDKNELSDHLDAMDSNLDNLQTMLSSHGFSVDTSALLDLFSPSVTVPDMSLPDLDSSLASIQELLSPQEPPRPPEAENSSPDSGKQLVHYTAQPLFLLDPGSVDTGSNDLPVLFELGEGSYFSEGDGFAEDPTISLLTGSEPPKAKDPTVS
# Procedure, shortened: as §1
# SPIC = biological target: T8, SPIC (Homo sapiens, UniProt Q8N5J4 1-248); settings: protein: recombinant; tags: N-terminal GST; dsDNA, one strand shown
# T8 sequence: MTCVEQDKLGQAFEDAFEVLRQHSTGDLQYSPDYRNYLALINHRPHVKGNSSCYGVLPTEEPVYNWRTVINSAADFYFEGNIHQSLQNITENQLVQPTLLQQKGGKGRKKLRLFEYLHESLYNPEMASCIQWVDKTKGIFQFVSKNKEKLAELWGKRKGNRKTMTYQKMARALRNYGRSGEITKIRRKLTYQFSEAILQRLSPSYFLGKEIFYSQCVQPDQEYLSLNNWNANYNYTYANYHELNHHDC
# Procedure, shortened: as §1
# ELF4 = ELF4 (Homo sapiens, UniProt Q99607 1-663); settings: protein: recombinant; tags: N-terminal GST; dsDNA, one strand shown
# ELF4, sequence (Q99607 whole entry): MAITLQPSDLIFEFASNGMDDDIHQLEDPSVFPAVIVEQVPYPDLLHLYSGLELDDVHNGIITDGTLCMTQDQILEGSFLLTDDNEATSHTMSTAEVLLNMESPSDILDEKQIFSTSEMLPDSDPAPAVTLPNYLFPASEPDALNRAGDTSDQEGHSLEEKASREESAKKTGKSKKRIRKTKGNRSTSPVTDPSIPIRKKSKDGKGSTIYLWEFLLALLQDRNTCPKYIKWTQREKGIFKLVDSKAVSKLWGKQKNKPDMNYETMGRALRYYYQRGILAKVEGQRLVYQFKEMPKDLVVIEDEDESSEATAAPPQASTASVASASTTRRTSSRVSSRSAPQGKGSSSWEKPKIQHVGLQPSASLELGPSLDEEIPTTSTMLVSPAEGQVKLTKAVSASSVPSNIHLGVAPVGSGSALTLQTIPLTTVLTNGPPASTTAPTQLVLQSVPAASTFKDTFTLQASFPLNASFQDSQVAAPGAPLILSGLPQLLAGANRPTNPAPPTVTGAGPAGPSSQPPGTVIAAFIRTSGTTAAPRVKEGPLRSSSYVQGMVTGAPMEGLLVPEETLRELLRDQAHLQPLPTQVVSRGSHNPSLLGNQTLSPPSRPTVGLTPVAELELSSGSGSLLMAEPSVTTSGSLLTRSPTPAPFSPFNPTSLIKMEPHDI
# Procedure, shortened: as §1
# ELK4 = biological target: T9, ELK4 (Homo sapiens, UniProt P28324-2 1-405); settings: protein: recombinant; tags: N-terminal GST; dsDNA, one strand shown
# T9 sequence: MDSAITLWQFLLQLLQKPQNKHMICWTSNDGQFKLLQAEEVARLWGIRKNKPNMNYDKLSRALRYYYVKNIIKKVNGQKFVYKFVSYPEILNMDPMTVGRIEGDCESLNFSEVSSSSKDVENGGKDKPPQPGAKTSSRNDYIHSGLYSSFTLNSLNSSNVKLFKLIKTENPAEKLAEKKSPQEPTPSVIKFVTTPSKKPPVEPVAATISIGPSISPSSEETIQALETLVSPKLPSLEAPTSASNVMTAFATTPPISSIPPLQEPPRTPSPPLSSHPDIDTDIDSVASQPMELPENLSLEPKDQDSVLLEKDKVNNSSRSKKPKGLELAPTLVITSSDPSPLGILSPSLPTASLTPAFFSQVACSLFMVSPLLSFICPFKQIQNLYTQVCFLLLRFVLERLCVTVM
# Procedure, shortened: as §1
# ETV2 = biological target: T10, ETV2 (Homo sapiens, UniProt O00321 1-342); settings: protein: recombinant; tags: N-terminal GST; dsDNA, one strand shown
# T10 sequence: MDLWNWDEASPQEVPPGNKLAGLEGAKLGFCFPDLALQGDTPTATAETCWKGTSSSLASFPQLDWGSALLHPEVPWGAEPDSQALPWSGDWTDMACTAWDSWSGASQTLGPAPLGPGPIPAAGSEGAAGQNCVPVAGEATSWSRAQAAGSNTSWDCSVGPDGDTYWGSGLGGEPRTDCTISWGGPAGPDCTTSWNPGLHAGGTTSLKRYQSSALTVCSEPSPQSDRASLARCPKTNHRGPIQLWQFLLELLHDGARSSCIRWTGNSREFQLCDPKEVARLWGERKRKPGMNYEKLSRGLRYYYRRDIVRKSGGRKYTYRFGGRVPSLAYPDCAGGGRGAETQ
# Procedure, shortened: as §1
# ELF3 = biological target: T11, ELF3 (Homo sapiens, UniProt P78545 1-371); settings: protein: recombinant; tags: N-terminal GST; dsDNA, one strand shown
# T11 sequence: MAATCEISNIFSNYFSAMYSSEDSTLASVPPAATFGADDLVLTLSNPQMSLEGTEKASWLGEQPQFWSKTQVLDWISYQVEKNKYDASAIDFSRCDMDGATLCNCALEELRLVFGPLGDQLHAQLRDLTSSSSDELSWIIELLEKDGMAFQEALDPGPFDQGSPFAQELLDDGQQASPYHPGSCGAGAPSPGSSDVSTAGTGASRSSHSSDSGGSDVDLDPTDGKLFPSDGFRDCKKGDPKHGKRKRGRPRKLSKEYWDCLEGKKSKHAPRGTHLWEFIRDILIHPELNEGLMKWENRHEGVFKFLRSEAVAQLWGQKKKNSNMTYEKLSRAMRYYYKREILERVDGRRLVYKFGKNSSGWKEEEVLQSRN
# Procedure, shortened: as §1
# CRX = CRX (Homo sapiens, UniProt O43186 1-299); settings: protein: recombinant; tags: N-terminal GST; dsDNA, one strand shown
# CRX, sequence (O43186 whole entry): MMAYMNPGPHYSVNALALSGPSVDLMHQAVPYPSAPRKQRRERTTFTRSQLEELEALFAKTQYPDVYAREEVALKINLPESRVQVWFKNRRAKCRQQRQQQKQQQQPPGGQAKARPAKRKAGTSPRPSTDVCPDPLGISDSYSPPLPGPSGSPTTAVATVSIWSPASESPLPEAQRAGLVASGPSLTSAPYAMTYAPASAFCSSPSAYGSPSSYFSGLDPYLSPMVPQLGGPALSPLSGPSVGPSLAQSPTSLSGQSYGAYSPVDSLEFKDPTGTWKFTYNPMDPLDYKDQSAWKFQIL
# Procedure, shortened: as §1
# ETV1 = ETV1 (Homo sapiens, UniProt P50549 1-477); settings: protein: recombinant; tags: N-terminal GST; dsDNA, one strand shown
# ETV1, sequence (P50549 whole entry): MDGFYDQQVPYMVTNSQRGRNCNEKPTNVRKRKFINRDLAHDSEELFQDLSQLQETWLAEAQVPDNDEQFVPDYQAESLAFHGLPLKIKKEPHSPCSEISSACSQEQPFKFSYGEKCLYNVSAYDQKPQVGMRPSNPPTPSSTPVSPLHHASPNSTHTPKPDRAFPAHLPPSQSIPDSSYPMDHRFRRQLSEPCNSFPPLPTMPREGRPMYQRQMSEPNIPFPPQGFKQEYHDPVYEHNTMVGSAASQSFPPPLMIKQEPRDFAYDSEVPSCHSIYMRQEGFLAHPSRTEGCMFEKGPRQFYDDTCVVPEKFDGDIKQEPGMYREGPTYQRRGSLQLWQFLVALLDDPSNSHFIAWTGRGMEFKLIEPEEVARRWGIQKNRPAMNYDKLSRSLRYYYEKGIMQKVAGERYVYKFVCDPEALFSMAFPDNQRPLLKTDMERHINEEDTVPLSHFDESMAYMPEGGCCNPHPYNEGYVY
# Procedure, shortened: as §1
sequence,measurement,setting,value
AACTAA,binding signal,FLI1,"1.39 fold enrichment (6-mer frequency, TF over GST control)"
same,binding signal,ELK1,"1.27 fold enrichment (6-mer frequency, TF over GST control)"
same,binding signal,GABPA,"1.38 fold enrichment (6-mer frequency, TF over GST control)"
same,binding signal,ERG,"1.33 fold enrichment (6-mer frequency, TF over GST control)"
same,binding signal,ELF1,"1.42 fold enrichment (6-mer frequency, TF over GST control)"
same,binding signal,EHF,"1.42 fold enrichment (6-mer frequency, TF over GST control)"
same,binding signal,SPI1,"1.38 fold enrichment (6-mer frequency, TF over GST control)"
same,binding signal,SPIB,"1.41 fold enrichment (6-mer frequency, TF over GST control)"
same,binding signal,ELK3,"1.4 fold enrichment (6-mer frequency, TF over GST control)"
same,binding signal,FEV,"1.35 fold enrichment (6-mer frequency, TF over GST control)"
same,binding signal,ETV5,"1.39 fold enrichment (6-mer frequency, TF over GST control)"
same,binding signal,HSF1,"1.44 fold enrichment (6-mer frequency, TF over GST control)"
same,binding signal,SPIC,"1.3 fold enrichment (6-mer frequency, TF over GST control)"
same,binding signal,ELF4,"1.45 fold enrichment (6-mer frequency, TF over GST control)"
same,binding signal,ELK4,"1.3 fold enrichment (6-mer frequency, TF over GST control)"
same,binding signal,ETV2,"1.24 fold enrichment (6-mer frequency, TF over GST control)"
same,binding signal,ELF3,"1.3 fold enrichment (6-mer frequency, TF over GST control)"
same,binding signal,CRX,"1.84 fold enrichment (6-mer frequency, TF over GST control)"
same,binding signal,ETV1,"1.39 fold enrichment (6-mer frequency, TF over GST control)"

# From article PMC7862700, “An all-to-all approach to the identification of sequence-specific readers for epigenetic DNA modifications on cytosine”
